Assay results as given in PubChem BioAssay AID1347418 (Sanford-Burnham Center for Chemical Genomics, 2020).
The campaign covered roughly 1,300 compounds. About 750 (58%) were called active. The list shows a part of the results.

Each compound was assayed against Sulfhydryl oxidase 1 (Homo sapiens) (UniProt O00391) (assay: QSOX1 enzyme inhibitors, primary screen, biochemical, ROS-Glo H2O2 luminescence, HTS (AID 1347418)). Settings: recombinant QSOX1, ROS-Glo H2O2 luminescence, at 12.5 µM, stronger effect = higher value; active = any value above zero unless noted.
Sulfhydryl oxidase 1 (Homo sapiens), sequence (O00391 whole entry, looked up): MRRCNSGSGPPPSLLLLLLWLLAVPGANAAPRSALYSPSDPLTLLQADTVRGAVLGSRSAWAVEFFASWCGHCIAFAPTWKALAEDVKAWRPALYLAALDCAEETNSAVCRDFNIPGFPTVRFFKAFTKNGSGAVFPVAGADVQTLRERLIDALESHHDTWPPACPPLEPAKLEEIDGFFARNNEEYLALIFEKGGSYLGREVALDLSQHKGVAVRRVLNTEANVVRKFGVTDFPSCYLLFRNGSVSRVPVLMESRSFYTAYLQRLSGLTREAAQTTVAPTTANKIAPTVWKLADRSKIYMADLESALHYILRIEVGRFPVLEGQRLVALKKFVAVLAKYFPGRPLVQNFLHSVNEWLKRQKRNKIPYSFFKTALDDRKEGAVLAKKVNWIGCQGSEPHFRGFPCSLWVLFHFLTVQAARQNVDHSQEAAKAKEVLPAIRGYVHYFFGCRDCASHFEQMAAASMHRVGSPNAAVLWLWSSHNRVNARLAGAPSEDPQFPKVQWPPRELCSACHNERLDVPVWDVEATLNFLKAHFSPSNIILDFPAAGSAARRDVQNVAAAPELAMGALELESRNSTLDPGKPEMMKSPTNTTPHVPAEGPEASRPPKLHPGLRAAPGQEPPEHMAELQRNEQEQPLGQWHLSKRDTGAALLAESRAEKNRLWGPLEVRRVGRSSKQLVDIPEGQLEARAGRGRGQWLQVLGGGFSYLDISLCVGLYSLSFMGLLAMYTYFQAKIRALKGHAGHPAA

| SMILES | inhibition |
| --- | --- |
| O=C(O)Cc1cnc[nH]1 | 4.8% (active) |
| C[C@H](N)CN1CCc2ccc(Br)cc21 | 35.7% (active) |
| C=CCN1CC[C@]23CCCCC2[C@H]1Cc1ccc(O)cc13 (stereo not given in full) | 4.2% [setting not given] (active) |
| N[C@@H](CCl)C(=O)O | -3.4% (inactive) |
| COc1ccc2[nH]cc(CCN)c2c1 | -1.9% [setting not given] (inactive) |
| Nc1ccc(CCN2CCN(c3cccc(C(F)(F)F)c3)CC2)cc1 | 2.2% (active) |
| CCCN1CCO[C@@H]2c3cc(O)ccc3OC[C@H]21 | 4.3% (active) |
| CCCN1CCc2cc(O)cc3c2[C@H]1Cc1ccc(O)c(O)c1-3 | 29.9% (active) |
| CC[C@@H](CO)NC(=O)[C@@H]1C=C2c3cccc4c3c(cn4C)C[C@H]2N(C)C1 | 1.6% [setting not given] (active) |
| NC(CCP(=O)(O)O)C(=O)O (stereo not given) | 2.8% (active) |
| CC(C)c1cccc(C(C)C)c1O | 0.9% (active) |
| CCCCCCCCCCCCCC(=O)O[C@@H]1[C@@H](C)[C@@]2(O)[C@@H](C=C(CO)C[C@@]3(O)C(=O)C(C)=C[C@@H]23)C2C(C)(C)[C@@]21OC(C)=O (stereo not given in full) | 1.1% (active) |
| Nc1ccncc1 | -1% [setting not given] (inactive) |
| Cc1nccc2c1[nH]c1ccccc12 | -2% [setting not given] (inactive) |
| CC(N)c1cccc(Cl)c1Cl (stereo not given) | 6.2% (active) |
| CN1C2CCC1CC(OC(=O)c1cc(Cl)cc(Cl)c1)C2 (stereo not given) | -0.7% (inactive) |
| C[C@H](Cc1ccc2c(c1)OC(C(=O)O)(C(=O)O)O2)NC[C@H](O)c1cccc(Cl)c1 | -1.8% (inactive) |
| CC12CCC3C(CCC4=C(O)C(=O)CCC43C)C1CCC2=O (stereo not given) | 0.2% [setting not given] (active) |
| O=C(O)CC[N+](=O)[O-] | -3.4% [setting not given] (inactive) |
| NC1CCc2cc(O)c(O)cc2C1 (stereo not given) | 12.7% (active) |
| C/C=C(/C)C(=O)O[C@H]1C(C)=C2[C@H]([C@@H]1OC(=O)CCCCCCC)[C@@](C)(OC(C)=O)C[C@H](OC(=O)CCC)[C@@]1(O)[C@H]2OC(=O)[C@@]1(C)O | -0.7% (inactive) |
| C[C@@H]1O[C@@H](O[C@H]2C[C@@H](O)[C@]3(CO)[C@H]4[C@H](O)C[C@]5(C)[C@@H](C6=CC(=O)OC6)CC[C@]5(O)[C@@H]4CC[C@]3(O)C2)[C@H](O)[C@H](O)[C@H]1O | 1.8% [setting not given] (active) |
| NC(CCCCCP(=O)(O)O)C(=O)O (stereo not given) | -4.6% (inactive) |
| Clc1cnc(Oc2ccc(Oc3ncc(Cl)cc3Cl)cc2)c(Cl)c1 | -1.5% [setting not given] (inactive) |

| SMILES | inhibition |
| --- | --- |
| CCCN(CCC)C1Cc2cc(OC)c(OC)cc2C1 | -0.2% (inactive) |
| NC1CC1c1ccccc1 (stereo not given) | -0.7% (inactive) |
| CN1C2CCC1CC(OC(c1ccccc1)c1ccccc1N)C2 (stereo not given) | 1.1% (active) |
| CN1CCc2cccc(Cl)c2CC1 | -4.5% (inactive) |
| CC(Cc1ccc(OCC(=O)O)cc1)NCC(O)c1cccc(Cl)c1 (stereo not given) | -3.3% (inactive) |
| C=C(C)[C@H]1Cc2c(ccc3c2O[C@@H]2COc4cc(OC)c(OC)cc4[C@@H]2C3=O)O1 | 8.2% [setting not given] (active) |
| NC(N)=NOCC[C@H](N)C(=O)O | 4% [setting not given] (active) |
| COc1ccc(C(CN(C)C)C2(O)CCCCC2)cc1 (stereo not given) | -1.3% (inactive) |
| C[Se]C[C@H](N)C(=O)O | 3.9% (active) |
| O=C1C=CC(=O)C=C1 | -2.3% (inactive) |
| Cn1c(CCCC(=O)O)nc2cc(N(CCCl)CCCl)ccc21 | 33.3% (active) |
| NC(C(=O)O)c1cc(=O)[nH]o1 (stereo not given) | -2.4% (inactive) |
| Cc1sc2ccccc2c1CC1=NCCN1 | -3.3% (inactive) |
| Clc1cc(I)cc(Cl)c1NC1=NCCN1 | -4.1% (inactive) |
| CCCN(CCC)C1CCc2ccc(O)cc2C1 (stereo not given) | 3.7% (active) |
| O=P1(N(CCCl)CCCl)NCCCO1 (stereo not given) | 4.8% (active) |
| NCC(O)c1cc(O)c(O)cc1F (stereo not given) | 12.3% (active) |
| CCCN(CCC)CCc1c[nH]c2ccc(C(N)=O)cc12 | -6.3% [setting not given] (inactive) |
| C/C(O)=C(\C#N)C(=O)Nc1cc(Br)ccc1Br | -1.3% (inactive) |
| N#CC(C#N)=Cc1ccc(O)c(O)c1 | 31.5% (active) |
| CC(Cc1ccc(O)cc1)NCC(O)c1cc(O)cc(O)c1 (stereo not given) | 7.9% [setting not given] (active) |
| NC(=O)c1ccc(OCC(O)CN2CC=C(c3ccc(F)cc3)CC2)cc1 (stereo not given) | 0.4% (active) |
| CC(=O)OCC1=C(C(=O)O)N2C(=O)[C@@H](NC(=O)CCC[C@@H](N)C(=O)O)[C@H]2SC1 | -4.2% (inactive) |
| C=CCN1CC[C@]23c4c5ccc(O)c4O[C@H]2/C(=N/NC(=O)c2ccccc2)CC[C@@]3(O)[C@H]1C5 | -0.4% [setting not given] (inactive) |

| SMILES | inhibition |
| --- | --- |
| Cc1ncc(CNC(=O)N(CCCl)N=O)c(N)n1 | -0.8% (inactive) |
| CCCN(CCC)[C@@H]1CCc2cccc(O)c2C1 | 3.9% (active) |
| CC(CCc1ccccc1)NC(C)C(O)c1ccc(O)cc1 (stereo not given) | 0.8% (active) |
| CC(C)N(CCC(C(N)=O)(c1ccccc1)c1ccccn1)C(C)C (stereo not given) | 6.1% [setting not given] (active) |
| C[C@]12N[C@H](Cc3ccccc31)c1ccccc12 | 2.8% [setting not given] (active) |
| C=CCN1CC[C@]23c4c5ccc(O)c4O[C@@H]2/C(=N/N=C2\CC[C@@]4(O)C6Cc7ccc(O)c8c7[C@@]4(CCN6CC=C)[C@@H]2O8)CC[C@@]3(O)C1C5 | 1.8% (active) |
| CC1(C(=O)O)C2CCC(O2)C1(C)C(=O)O (stereo not given) | -3.3% (inactive) |
| CC(C)=CCOc1c2occc2cc2ccc(=O)oc12 | 2.6% [setting not given] (active) |
| CO[C@H]1CC=C2CCN3CCC4=C(CC(=O)OC4)[C@]23C1 | 0.6% (active) |
| O=c1[nH]c2ccccc2n1C1CCN(CCCC(c2ccc(F)cc2)c2ccc(F)cc2)CC1 | 4.6% [setting not given] (active) |
| O=C(N[C@H]1CN2CCC1CC2)c1ccc(Cl)cc1 | 0.7% (active) |
| C=CCN1CCc2cccc3c2[C@H]1Cc1ccc(O)c(O)c1-3 | 23.6% (active) |
| NCC(CC(=O)O)c1ccc(Cl)cc1 (stereo not given) | 1.1% [setting not given] (active) |
| COc1ccc2c(c1)c(CCN1CCOCC1)c(C)n2C(=O)c1cccc(Cl)c1Cl | 1.4% (active) |
| CCOC(=O)c1ncn2c1[C@@H]1CCCN1C(=O)c1cc(OC)ccc1-2 | 3.1% (active) |
| O=[N+]([O-])/C=C/c1ccc2c(c1)OCO2 | -5.8% (inactive) |
| Fc1ccc(C(OCCN2CCN(CCCc3ccccc3)CC2)c2ccc(F)cc2)cc1 | 6.5% (active) |
| CCC1(c2ccc(N)cc2)CCC(=O)NC1=O (stereo not given) | -0.8% [setting not given] (inactive) |
| Oc1ccc2c3c1O[C@H]1c4[nH]c5ccccc5c4C[C@@]4(O)C(C2)N(CC2CC2)CCC314 (stereo not given in full) | 8.5% [setting not given] (active) |
| O=C1CC[C@@]2(O)C3Cc4ccc(O)c5c4C2(CCN3CC2CC2)[C@H]1O5 (stereo not given in full) | 1.2% [setting not given] (active) |
| CN[C@@H]1C[C@@H](c2ccc(Cl)c(Cl)c2)c2ccccc21 | -1.2% (inactive) |
| c1ccc(C2CC2)c(OCC2=NCCN2)c1 | -2% (inactive) |
